BH1578 lux ind: inducers of Vibrio cholerae quorum light production without autoinducers; V. cholerae BH1578 lux reporter, luminescence, 6 h; activation, % at 18.7 µM; 350,000 compounds, 0.16% hits; AID 588436; in the data active means activation mostly above about 9.7%, no sharp cut-off
DUSP3 inh: blocks human VHR1 dual specificity phosphatase. P51452. recombinant VHR phosphatase, pNPP absorbance. inhibition, % at 13.3 µM. 290,000 compounds, 0.52% hits. AID 1654; in the data active means inhibition above about 50%
Target sequence (P51452 whole entry, looked up): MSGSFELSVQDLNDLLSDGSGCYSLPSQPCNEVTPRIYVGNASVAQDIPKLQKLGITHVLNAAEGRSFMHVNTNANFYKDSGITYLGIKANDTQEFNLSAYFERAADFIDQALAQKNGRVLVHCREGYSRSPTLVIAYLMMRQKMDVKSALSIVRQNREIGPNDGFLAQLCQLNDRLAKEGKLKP
TcdB inh: TcdB glycohydrolase inhibition; TcdB glycohydrolase enzymatic assay, plate reader; AID 652162; 350,000 compounds, 0.24% hits; inhibition, % at 9.99 µM; in the data active means inhibition above about 10%
BioA inh-1: BioA (M. tuberculosis) enzyme inhibition. purified M. tuberculosis BioA enzyme, plate reader. inhibition, % at 9.99 µM. 360,000 compounds, 0.096% hits. AID 602481; in the data active means inhibition above about 40%
Y pestis TopoI: blocks Yersinia pestis topoisomerase I activity; 360,000 compounds, 0.064% hits; activity, % at 10 µM; Y. pestis Topo-I cleavage product accumulation, plate reader; AID 504884; in the data active means activity above about 50%, passing the limit was not always enough
BioA inh-2: Mtb BioA enzyme inhibition; shares compounds with BioA inh-1; purified BioA enzyme, plate reader, dose response; max activity, %; 310 tested, under 10 active; AID 651679;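 further: top concentration of the dilution series was 10 µM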
HepG2 cytotox: HepG2 viability loss. 310 tested, under 10 active. shares compounds with BioA inh-1. max activity, %. HepG2 cytotoxicity, plate reader
NIH3T3 tox 5: kills NIH3T3 cells | shares compounds with BioA inh-1 | NIH3T3 cytotoxicity, plate reader | activity change, negative = cytotoxicity, % at 26 µM | 310 tested, under 10 active | AID 651900
The depositor's hits bear a star; i = inactive; ? = inconclusive; . = not tested or not shown; [ ] = dose if it differs, or a comment. Most compounds without a hit are left out; they make up all but 0.73% or so of the library. Unless noted, how the calls were made is not given here.

SMILES	BH1578 lux ind	DUSP3 inh	TcdB inh	BioA inh-1	Y pestis TopoI	BioA inh-2	HepG2 cytotox	NIH3T3 tox 5
C[C@@H]1CCCCO[C@@H](CN(C)Cc2ccncc2)[C@H](C)CN([C@@H](C)CO)C(=O)c2cc(NC(=O)Nc3ccc4c(c3)OCO4)ccc2O1	.	.	1	1	.	.	.	.
CCCNC(=O)Nc1ccc2c(c1)C(=O)N(C)[C@H]1CC[C@H](CC(=O)Nc3ccccc3C)O[C@@H]1CO2	.	.	0	1	.	.	.	.
COc1cc(-c2n[nH]c(=S)n2C(C)c2ccccc2)cc(OC)c1OC (stereo not drawn)	-1	15	2	64*	-1	-5	20	1
C[C@@H]1CCCCO[C@H](CN(C)C(=O)Nc2ccc(F)cc2)[C@@H](C)CN([C@@H](C)CO)C(=O)c2cc(NS(=O)(=O)c3ccc(F)cc3)ccc2O1	.	.	.	-1	.	.	.	.
COc1ccc(-c2nc3cnccn3c2Nc2ccc3c(c2)OCO3)cc1	i	34	-2	54*	8	-3	4	-12
CN(C)c1ccc(Nc2nc(-c3cccnc3)cs2)cc1	-1	15	.	.	2	.	.	.
COc1ccc(C#Cc2cnc3c(c2)C(=O)N([C@@H](C)CO)C[C@H](C)[C@@H](CN(C)C(=O)CN(C)C)O3)cc1	.	.	1	0	.	.	.	.
CCc1nc2ccc(Br)cc2c(=O)n1-c1ccccc1C(F)(F)F	i	.	2	60*	-1	-7	?	1
CNC[C@@H]1Oc2ccc(NS(=O)(=O)c3cn(C)cn3)cc2CC(=O)N([C@H](C)CO)C[C@@H]1C	.	.	-1	0	.	.	.	.
C[C@H](CO)N1C[C@H](C)[C@@H](CN(C)Cc2ccc3c(c2)OCO3)Oc2ccc(NC(=O)Cn3cnnn3)cc2CC1=O	.	.	-1	48*	.	10	i	-9[23.5 µM]
C/C=C/c1ccc2c(c1)O[C@@H](CN(C)C(=O)Cc1cccnc1)[C@H](C)CN([C@H](C)CO)S2(=O)=O	.	.	0	56*	.	-9	i	-1
COc1cccc(CC(=O)NC2CCCN(Cc3ccccc3F)C2)c1 (stereo not drawn)	-1	-3	1	0	-2	.	.	.
CCCNC(=O)[C@H]1[C@H](CO)[C@H]2Cn3c(cccc3=O)[C@@H]1N2Cc1ccccc1	.	.	-1	-1	.	.	.	.
COc1cccc(C(=O)NCCS(=O)(=O)N(C)C2CCCCC2)c1	4	.	2	0	10	.	.	.
CCCC(=O)Nc1ccc2c(c1)OC[C@H](C)N(CC1CCCC1)C[C@@H](C)[C@H](OC)CN(C)C2=O	.	.	0	0	.	.	.	.
O=C(C[C@H]1C=C[C@H](NC(=O)c2ccccn2)[C@H](CO)O1)NCc1cccc(F)c1	.	.	0	-1	.	.	.	.
C[C@@H]1CN([C@@H](C)CO)C(=O)c2cc(C#Cc3cccnc3)cnc2O[C@H]1CN(C)S(C)(=O)=O	.	.	0	74*	.	6	i	1
O=C(O)C[C@H]1C[C@H]2c3cc(NC(=O)NC4CCCCC4)ccc3O[C@H]2[C@H](CO)O1	.	.	0	-2	.	.	.	.
COc1ccc(NC(=O)c2ccc(-n3cncn3)c([N+](=O)[O-])c2)cc1OC	-2	.	2	66*	1	-3	6	-2
CC(C)C#Cc1ccc2c(c1)O[C@H](CN(C)CC1CCOCC1)[C@@H](C)CN([C@@H](C)CO)S2(=O)=O	.	.	1	-1	.	.	.	.
O=C(Nc1ccc(F)c(F)c1)c1ccc(-n2cncn2)c([N+](=O)[O-])c1	-1	.	8	79*	-5	2	-5	2
CCCNC(=O)C[C@H]1CC[C@@H]2[C@H](COc3ccc(NC(=O)Nc4ccccc4)cc3C(=O)N2C)O1	.	.	.	9	.	.	.	.
C[C@H]1CN([C@@H](C)CO)C(=O)Cc2cc(NC(=O)Cc3cn(C)c4ccccc34)ccc2O[C@H]1CN(C)S(C)(=O)=O	.	.	-1	8	.	.	.	.
CCN(CC)S(=O)(=O)c1ccc(NC(=O)c2ccc(Cl)nc2)cc1	i	-7	1	52*	0	-10	-11	-9
Cc1ccccc1S(=O)(=O)NCC[C@H]1CC[C@@H](NC(=O)Nc2cccc(F)c2)[C@H](CO)O1	.	.	1	46*	.	-5	i	0
COC(=O)c1c(C(=O)OC)c(-c2ccc(F)cc2)n2c1CS(=O)C2 (stereo not drawn)	0	18	1	60*	3	-7	-6	-5
C/C=C/c1ccc2c(c1)O[C@@H](CN(C)C(=O)c1ccc3c(c1)OCO3)[C@@H](C)CN([C@@H](C)CO)S2(=O)=O	.	.	-2	46*	.	8	i	-6
